TSHR ag = TSH receptor (human) agonism; P16473; HEK293-CNG-TSHR cells (CNG channel as cAMP sensor), membrane potential dye, cAMP; Potency, µM (titrated, usually from 57.1 µM), for inactives: at the top dose activation, hits mostly activators; actives 0.48% (n = 73,000); active = well fitted activation curve with a large enough effect in the main read-out, with a control signal flat, not every such curve was filed as active; inconclusive = small, poorly fitted or top-dose-only effect, or a change in a side signal; inactive = no such curve, though single readings can be large or run the other way; % of control where 0% means no effect;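 note: the control signal comes from parental cells without the receptor; potency is the fitted concentration of half-maximal effect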
Target sequence (P16473 whole entry, looked up): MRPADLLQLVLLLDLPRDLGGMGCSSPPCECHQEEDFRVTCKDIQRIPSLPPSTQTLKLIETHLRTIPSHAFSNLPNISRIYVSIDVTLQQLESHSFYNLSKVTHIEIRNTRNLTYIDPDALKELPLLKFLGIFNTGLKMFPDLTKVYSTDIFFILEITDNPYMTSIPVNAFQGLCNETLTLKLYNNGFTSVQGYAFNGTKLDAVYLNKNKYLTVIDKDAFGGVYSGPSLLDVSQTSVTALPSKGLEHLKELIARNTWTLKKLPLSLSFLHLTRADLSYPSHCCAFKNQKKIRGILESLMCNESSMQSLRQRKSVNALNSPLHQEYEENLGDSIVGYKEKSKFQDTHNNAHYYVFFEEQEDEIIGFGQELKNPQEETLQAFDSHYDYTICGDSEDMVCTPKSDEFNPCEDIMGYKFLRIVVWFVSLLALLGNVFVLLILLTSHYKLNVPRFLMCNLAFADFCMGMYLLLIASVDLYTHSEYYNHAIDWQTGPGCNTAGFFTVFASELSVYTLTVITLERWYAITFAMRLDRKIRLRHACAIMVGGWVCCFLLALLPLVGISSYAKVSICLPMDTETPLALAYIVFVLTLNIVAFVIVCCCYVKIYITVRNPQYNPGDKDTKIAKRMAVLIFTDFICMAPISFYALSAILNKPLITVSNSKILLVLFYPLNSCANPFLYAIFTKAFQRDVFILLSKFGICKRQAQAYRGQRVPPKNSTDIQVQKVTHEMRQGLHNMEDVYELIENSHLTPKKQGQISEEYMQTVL
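HEK 293 cells stably expressing TSHR and a modified CNG channel, with CNG-only parental cells as counterscreen, were preloaded 60 min at room temperature with membrane potential dye containing 100 uM RO 20-1724. Compound exposure was 30 min, and depolarization was read as fluorescence at 590 nm.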
BRCT PPI red = disrupts BRCA1 BRCT binding to phosphoprotein, red fluorophore readout. Potency, µM (doses to about 76.9 µM), for the others: at the top dose activity change, negative = inhibition, hits mostly inhibitors. actives 0.03% (n = 75,000). BRCT-phosphopeptide binding, red fluorescence polarization; note: % is set by controls: 0 for no effect and ±100 for the full control effect
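Fluorescence polarization: 100 nM His-tagged BRCA1 BRCT with 100 nM TAMRA-labelled phospho-BACH1 decapeptide, phosphate buffer pH 7.3 with 150 mM NaCl, DTT, 0.01% Tween 20; 12 min RT. Binding inhibition seen as FP decrease.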
BRCT PPI green = blocks human BRCA1 BRCT binding to phosphopeptide, green readout; Potency, µM (doses to about 76.9 µM), for the others: top-dose activity change, negative = inhibition, most hits filed as inhibitors; BRCA1 BRCT-phosphopeptide binding, green fluorescence polarization; actives 0.05% (n = 75,000); P38398; AID 875;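 note: potency is the fitted concentration of half-maximal effect; plate controls were peptide without protein for full effect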
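Compounds were incubated for 12 min at room temperature with a complex of 100 nM fluorescein-tagged pBACH1 decapeptide and 250 nM His-tagged BRCT protein. Buffer was phosphate pH 7.3 with EDTA, DTT and Tween 20. Disruption of binding lowers the polarization signal.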
HEK293 cAMP cs = parental HEK293 cAMP activation (counter-screen); parental HEK293 CNG cAMP sensor, membrane potential fluorescence; Potency, µM (titrated, usually from 57.1 µM), for inactives: at the highest dose activation, hits mostly activators; actives 2.5% (n = 73,000); note: potency is the fitted concentration of half-maximal effect; % of control where 0% means no effect; nearly all actives have a fitted effect of over 55% in size
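Parental HEK 293 cells stably expressing a cAMP-gated CNG channel were loaded with membrane potential dye containing 100 uM RO 20-1724 for 60 min. Compound added for 30 min; depolarization read as fluorescence intensity at 590 nm.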
Pol III holo inh = inhibitors of bacterial DNA polymerase III holoenzyme; Potency, µM (doses to about 57.1 µM), without a hit: top-dose activity change, negative = inhibition; reconstituted DNA polymerase III holoenzyme replication, biochemical; AID 603; actives 0.25% (n = 71,000); note: potency is the fitted concentration of half-maximal effect; % is set by controls: 0 for no effect and ±100 for the full control effect
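Reconstituted *E. coli* holoenzyme (0.35 nM Pol III, 1 nM beta, 154 nM SSB, 2 nM primase) was preincubated with compound for 15 min at RT. Synthesis on 1.4 nM ssM13Gori ran 35 min, then was stopped with PicoGreen/EDTA and read as dsDNA fluorescence.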
TsaE inh = displaces an ADP probe from E. coli YjeE (TsaE) | P0AF67 | Potency, µM | AID 605 | actives 0.05% (n = 71,000) | purified YjeE enzyme, qHTS inhibition assay
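Fluorescence polarization of a BODIPY Texas Red–ADP probe (2 uM) bound to purified YjeE (10 uM) was read after 15 min room-temperature incubation with compounds. Loss of polarization marks inhibitors; ADP serves as titrated control.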
* = called active by the depositor; i = inactive; u = inconclusive; x = no result given; ! = not active in a repeat; [ ] = dose if it differs, or a comment. In the library only some 3.2% were active in any assay of this set; here they are far more common. Unless noted, calls come from the whole dose curve; as a rule, active = well fitted curve in the direction sought with a large enough effect; inconclusive = small, poorly fitted or top-dose-only effect, or another doubt; inactive = no such curve, though single readings can be large; an effect the other way counts as inactive or inconclusive.

SMILES | TSHR ag | BRCT PPI red | BRCT PPI green | HEK293 cAMP cs | Pol III holo inh | TsaE inh
C=CCOC(=O)COc1cc(C)cc2oc(=O)c3c(c12)CCC3 | u | -1% | 3% | 5µM* | -2% | i
CCCCOC(=O)c1ccccc1C(=O)OCc1ccccc1 | u | -2% | 3% | 16µM* | -1% | i
CCOc1ccc2[nH]c(=O)c(CN(CCO)C3(c4nnnn4C4CCCCC4)CCCCC3)cc2c1 | u | -3% | -1% | 25µM* | -8% | i
CC(C)(C)NCc1cccn1-c1sc2c(c1C#N)CCCC2 | u | 0% | -1% | 25µM* | -2% | i
NC(N)=Nc1ccc2[nH]c3c(c2c1)C[C@]1(O)[C@@H]2Cc4ccc(O)c5c4[C@]1(CCN2CC1CC1)[C@H]3O5 | u | -1% | 1% | 0.016µM* | -8% | i
Cn1cc(CCC(=O)N2CCC3(CC2)OCCO3)c2ccccc21 | -5% | -1% | -2% | -1% | -7% | i
CC(C)N1C(=O)c2ccccc2NS1(=O)=O | x | 1% | -3% | x | x | x
CC(C)[N+](=O)[O-] | 1% | -1% | -1% | 12% | 0% | i
COC(=O)[C@]1(C)C[C@H]1[C@H](NP(=O)(c1ccccc1)c1ccccc1)c1ccccc1 | u | 0% | -2% | u | 3% | i
Cc1ccccc1-n1c(O)c(C=Nc2ccc(N(C)C)cc2)c(=O)[nH]c1=O | -15% | 0% | 1% | -16% | -6% | i
CCC/C=C(\CCC)C(NP(=O)(c1ccccc1)c1ccccc1)c1ccccc1 (centres undefined) | u | 0% | -3% | u | -15% | i
COC(=O)[C@@H]1C[C@@H]1[C@@H](NP(=O)(c1ccccc1)c1ccccc1)c1ccccc1 | u | x | x | 10µM* | 14% | i
O=C1NCN(c2ccccc2)C12CCN(C[C@H]1COc3ccccc3O1)CC2 | u | -1% | -3% | u | 6% | i
CNC(=O)[C@H]1C[C@@H]1[C@H](NP(=O)(c1ccccc1)c1ccccc1)c1ccccc1 | u | 0% | -2% | 16µM* | -11% | i
O=C1OC(=O)c2c(Cl)c(Cl)c(Cl)c(Cl)c21 | u | -1% | -1% | 40µM* | -11% | i
COc1ccc(C2=NCC(=O)N(CC(=O)NCc3ccco3)c3sc4c(c32)CCCC4)cc1 | 16µM* | -1% | 2% | 19% | 4% | i
CSc1nc2ccccc2n1C(=O)Oc1ccccc1 | u | 0% | 1% | 25µM* | -5% | i
CN(CC1COc2ccccc2O1)c1nc(-c2cccnc2)nc2ccccc12 (centres undefined) | u | -5% | 3% | 25µM* | -4% | i
O=C(Cc1cccs1)N1CCC2(CC1)OCCO2 | 1% | 0% | -1% | 5% | -3% | i
Nc1ccc(CCN2CCN(c3cccc(C(F)(F)F)c3)CC2)cc1 | u | -2% | -3% | u | -10% | i
Cc1nccc2c1[nH]c1ccccc12 | u | -2% | 2% | 9%[25.6 µM] | -13% | i
COC(=O)[C@@H]1C[C@H]1[C@@H](NP(=O)(c1ccccc1)c1ccccc1)c1ccccc1 | u | -1% | -2% | 13µM* | 1% | i
O=C(O)[C@@H]1C[C@H]1[C@@H](NP(=O)(c1ccccc1)c1ccccc1)c1ccccc1 | 3% | 0% | -2% | 3% | -2% | i
CC1(C)C(=O)[C@@H]2OC2[C@@]2(C)C1CC(O)[C@]1(C)C2CC[C@@]2(C)C(c3ccoc3)OC(=O)C3OC312 (some centres undefined) | x | -2% | -2% | x | x | x
C=C(CC1(C(C)NP(=O)(c2ccccc2)c2ccccc2)CC1)c1ccccc1 (centres undefined) | u | -3% | -2% | 16µM* | -7% | i
SMILES | TSHR ag | BRCT PPI red | BRCT PPI green | HEK293 cAMP cs | Pol III holo inh | TsaE inh
Cc1noc(C)c1C(=O)N1CCC2(CCCN(CC(C)C)C2)CC1 | u | -2% | -3% | 16µM* | -11% | i
CN1[C@@H]2CC[C@H]1CC(O[C@@H](c1ccccc1)c1ccc(Cl)cc1)C2 (some centres undefined) | u | 0% | 5% | 40µM* | -7% | u
CN(C)C1(c2nnnn2-c2ccc(Cl)cc2)CCCCC1 | 148% | -2% | 0% | 26% | -4% | i
O=C(Oc1ccccc1)N1CCC2(CC1)CN(C(c1ccccc1)c1ccccc1)C2 | u | 0% | -1% | 32µM* | 8% | i
c1ccc2c(c1)[nH]c1cnccc12 | x | -3% | 1% | x | x | x
ClCC1CO1 (centres undefined) | -1% | -1% | -1% | 14% | -2% | i
C=C(C)CN1CC[C@@]23c4c5ccc(O)c4O[C@H]2c2[nH]c4ccccc4c2C[C@]3(O)[C@@H]1C5 | -1% | 2% | -2% | 4% | -2% | i
Cc1c2ccncc2c(C)c2c1[nH]c1ccccc12 | -21%[25.6 µM] | -5% | -3% | 5%[25.6 µM] | 7.9µM* | i
CC(C)CC(N(C)C)C1(c2ccc(Cl)cc2)CCC1 (centres undefined) | u | 1% | 0% | 25µM* | x | x
O=C(NC[C@H]1CCCCN1)c1cc(OCC(F)(F)F)ccc1OCC(F)(F)F | u | -2% | -2% | 4µM*! | -3% | i
CCCCNC(=O)n1c(NC(=O)OC)nc2ccccc21 | u | 0% | -2% | u | 0% | i
CCC(=NCC1CCCO1)c1c(O)[nH]c(=O)[nH]c1=O (centres undefined) | -2% | -1% | -4% | -5% | -6% | i
Cc1ccccc1N1C(=O)CC(=O)NC1=O | -7% | 0% | -2% | -4% | -2% | i
Cc1cccc(C2=NCC(=O)N(CC(=O)NCc3ccco3)c3sc4c(c32)CCCC4)c1 | u | -1% | 5% | u | -1% | i
C=C[C@@H]1C[C@@]1(C)[C@@H](NP(=O)(c1ccccc1)c1ccccc1)c1ccccc1 | u | 1% | -2% | 5µM* | 1% | i
COC(=O)[C@H]1C[C@@H]1[C@H](NP(=O)(c1ccccc1)c1ccccc1)c1ccccc1 | u | 1% | -3% | 0.5µM* | 4% | i
CO[C@H]1[C@H](O)[C@H](O[C@@H]2[C@H](Oc3cccc4c(O)c5c(=O)oc6ccc(C)c7c(=O)oc(c34)c5c67)O[C@@H](C)[C@H](O)[C@H]2O)O[C@@H](C)[C@@H]1O | 4%[11.4 µM] | -2%[15.4 µM] | 0%[15.4 µM] | -4%[11.4 µM] | 3.2µM* | i
CCCCCn1c(=O)c(C(=O)NCc2ccncc2)c(O)c2ccccc21 | u | 1% | 6% | u | -5% | i

Compound activity (PubChem BioAssay)
